Assay results published in PubChem BioAssay AID1851 (National Center for Advancing Translational Sciences (NCATS), 2009).
About 4,000 (25%) of roughly 16,000 compounds were called active. Inconclusive results (about 26%) are left out. Calls come from the whole dose curve; as a rule, active = well fitted curve in the direction sought with a large enough effect; inconclusive = small, poorly fitted or top-dose-only effect, or effect the other way; inactive = no such curve, though single readings can be large or run the other way. Not all results are given here.

Target: Cytochrome P450 2C9 (Homo sapiens) (UniProt P11712)
Sequence (P11712 whole entry, looked up): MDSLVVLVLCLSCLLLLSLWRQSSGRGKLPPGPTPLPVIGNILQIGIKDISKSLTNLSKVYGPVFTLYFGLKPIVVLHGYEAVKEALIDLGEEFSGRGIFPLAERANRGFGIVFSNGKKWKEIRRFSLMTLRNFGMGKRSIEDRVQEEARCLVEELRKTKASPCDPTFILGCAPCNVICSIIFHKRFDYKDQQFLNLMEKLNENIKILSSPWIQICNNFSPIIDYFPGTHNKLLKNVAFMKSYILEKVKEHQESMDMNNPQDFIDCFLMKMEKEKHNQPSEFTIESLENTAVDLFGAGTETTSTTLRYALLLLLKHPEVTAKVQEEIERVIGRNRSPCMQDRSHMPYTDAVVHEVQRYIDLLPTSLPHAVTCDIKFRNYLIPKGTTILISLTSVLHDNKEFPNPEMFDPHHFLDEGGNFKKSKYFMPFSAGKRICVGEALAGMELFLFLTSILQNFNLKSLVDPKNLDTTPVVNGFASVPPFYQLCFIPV
Test: Cytochrome panel assay with activity outcomes
Details: recombinant CYP, pro-luciferin dealkylation, luminescence, p450-cyp2c9; series mostly up to 57.1 µM; activity, negative = inhibition: at the top concentration
% is set by controls: 0 for no effect and ±100 for the full control effect.

activity, negative = inhibition, inactive:
CN(C)c1ccc(-c2cncnc2NCc2ccccc2)cc1 -13.6% [at 2.29 µM]
COc1ncc2nc(-c3cccs3)c(=O)n(-c3ccccc3)c2n1 -3.19%
Cn1cc(-c2nc3cncnc3n(Cc3ccc(F)cc3)c2=O)c2ccccc21 7.71%
N[C@H](C(=O)O)[C@H](N)C(=O)O 17.2% [at 11.4 µM]
CCOC(=O)c1cnn(-c2cc(Oc3ccccc3)ncn2)c1N -9.04%
O[C@H](C[C@@H]1CCCCN1)c1ccc2c(c1)oc1ccccc12 -4.01% [at 11.4 µM]
NNC(=O)c1nn(-c2ccc(Cl)cc2)ccc1=O -4.57%
Cn1cccc1C(=O)N1CCC[C@@]2(CCN(c3ccncc3)C2)C1 -3.72%
O=C(c1ccccc1)[C@H](Nc1ccc2ccccc2c1)c1ccccc1 -6.81% [at 11.4 µM]
CC[C@@H](c1ccccc1)n1c(=O)n2n(c1=O)[C@H]1[C@H](O)[C@H]3O[C@@H]3/C(=N/OCc3ccccc3)[C@@H]1CC2 -21.9% [at 11.4 µM]
Cc1ccc(CNC(=O)COC(=O)c2cnccn2)cc1 4.39%
CC(C)CCNC1=NCCCCC1 3.84%
O=C(O)[C@@H]1[C@H](C(=O)O)[C@H]2C(=O)C=C[C@H]1N2Cc1ccccc1 4.11% [at 11.4 µM]
COc1ccccc1-c1ccc2ncnc(N(C)C)c2c1 -21.1% [at 2.29 µM]
CCCC(=O)Nc1nc2n(n1)C(c1ccccc1)CC(=O)N2 (stereo unspecified) -10.9%
Cc1nc2sccn2c(=O)c1Cl -7.69%
O=C(O)[C@@H]1CCCN1Cc1ccc2c(c1)OCO2 -5.38% [at 11.4 µM]
O=C(c1cnccn1)N1CCC2(CC1)CCN(c1ccccn1)CC2 0.265%
C=CC[C@@H]1C=C[C@@H](O/N=C\[C@@H](OC)[C@H](C)/C=C\CC(=O)OC)[C@@H](CO)O1 21.3% [at 11.4 µM]
CN1CCN(c2ncc3nc(-c4ccccc4)c(=O)n(Cc4cccs4)c3n2)CC1 -19.8%
COc1ccc(CNC(=O)C2CSC(=O)C2)cc1 (stereo unspecified) -18.7%
Cc1nc2cnc(N3CCN(C)CC3)nc2n(CCc2ccccc2)c1=O 0.67%
Cc1c(S(=O)(=O)O)ccc(N=Nc2c(O)c(C(=O)O)cc3ccccc23)c1Cl -11.1% [at 11.4 µM]
O=C(Nc1ccc(C(=O)Nc2ccc(C(=O)Nc3ccc(S(=O)(=O)O)c4cc(S(=O)(=O)O)cc(S(=O)(=O)O)c34)cc2)cc1)Nc1ccc(C(=O)Nc2ccc(C(=O)Nc3ccc(S(=O)(=O)O)c4cc(S(=O)(=O)O)cc(S(=O)(=O)O)c34)cc2)cc1 -1.99%
CSC(N)=NCCC[C@@H](N)C(=O)O -9.74%
CC(C)(C)CNCCO 3.65% [at 11.4 µM]
NC(=O)CNC(=O)[C@@H]1CC2(CC(c3ccccc3)=NO2)CN1C(=O)c1ccc(Br)cc1 (stereo partly specified) -2.63%
CC(C)CN1CC[C@@]2(CCCN(C(=O)c3cc(C(F)(F)F)cc(C(F)(F)F)c3)C2)C1 -7.51%
CCNc1ncc2nc(CCc3ccccc3)c(=O)n(Cc3ccc(F)cc3)c2n1 -9.69%
CC(Cc1ccccc1)C(=O)NCc1ccccn1 (stereo unspecified) -5.93%

AC50, active:
O=C(CCC(=O)OCc1ccc(C(=O)Oc2ccccc2)cc1)Nc1cccc2ccccc12 15.8 µM
N#Cc1c(NC(=O)C(F)(F)F)sc2c3c(=O)c4ccccc4c(=O)c=3oc3ccccc3c12 0.0501 µM
CCNc1ncc2nc(-c3ccccc3)c(=O)n(C)c2n1 12.6 µM
CCSc1ncc(/C=N/Nc2ccc(F)cc2)n1C 12.6 µM
C[C@@H](C(=O)O)c1ccc(-c2ccccc2)c(F)c1 10 µM
CN1/C(=C\C(=O)COC(=O)Cn2nnc(-c3ccccc3)n2)C(C)(C)c2ccccc21 3.98 µM
COCCCNC(=O)C1CCC(=O)N1Cc1ccccc1Cl (stereo unspecified) 5.62 µM
COc1ccc(O[C@H]2C=C[C@@H](c3ccccc3)O[C@H]2COC(=O)CC/C(C)=N\OC[C@@H](O)[C@H]2O[C@H]3OC(C)(C)O[C@H]3[C@@H]2O)cc1 1.58 µM
COC(=O)[C@@]1(Cc2ccc(F)cc2)[C@@H]2C(=CC(=O)[C@H]2CC(=O)C(=O)N2CCCC2)CN1C(=O)c1ccccc1 10 µM
COc1ccc(CN2C(=O)CN(C3CCCCCC3)C(=O)C2c2ccc(OC)c(OC)c2)cc1 (stereo unspecified) 11.2 µM
Cc1cccc2sc(NC(=O)C3c4ccccc4Oc4ccccc43)nc12 1.26 µM
Cn1c(C(=O)Nc2ccccc2)cc2sccc21 20 µM
COc1ccc(NC(=O)CSc2nnc(C3CC3)n2-c2ccccc2)cc1 10 µM
Clc1cccc(Nc2nnc(-c3ccccc3)c3ccccc23)c1 3.98 µM
CN(Cc1ccccc1)C(=O)CC(c1ccccc1)c1cc(Cl)ccc1O (stereo unspecified) 4.47 µM

AC50, inactive:
CCOC(=O)c1cc(NC(=O)c2ccc(C)cc2)c(=O)oc1-c1ccccc1
